Consider 7 compounds from PubChem BioAssay (NCI).

SMILES strings stand for the structures. About 83,000 compounds went through this panel and 20% of them were active in at least one assay; those are over-represented in the sample as a whole.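 Note: values are percent growth. 100 is the growth of untreated cells, values between 100 and 0 indicate rising inhibition; between -100 and 0 indicates cell death.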 Values without a mark were called inactive. Active and inactive are the calls of the source. How the source made its calls: active means growth percent below 10; inactive means the rest.

Test systems include SR leukemia; RPMI-8226 leukemia; OVCAR-8 ovarian; OVCAR-5 ovarian; OVCAR-4 ovarian; SK-OV-3 ovarian; IGROV1 ovarian; OVCAR-3 ovarian; HS 578T breast; NCI/ADR-RES ovarian; BT-549 breast; MDA-MB-435 melanoma; SW-620 colon; MCF7 breast; HCT-116 colon; HCC-2998 colon; KM12 colon; T-47D breast.
What all share (experiment): NCI-60 one-dose screen, 48 h (100 = growth as untreated, 0 = no growth, -100 = all killed)
Holding throughout (conditions): 10 µM unless noted

For `COc1ccc(/C=C/C(=O)c2cc3c(N)c(C(=O)Nc4ccccc4Cl)sc3nc2C)cc1`, the growth is 53.1% in the assay with SR leukemia; 53% with RPMI-8226 leukemia; 40.3% in the assay with OVCAR-8 ovarian; 79% in the assay with OVCAR-5 ovarian; -13% (active) with OVCAR-4 ovarian; 58.5% in the assay on SK-OV-3 ovarian. Moreover, the growth in the assay with IGROV1 ovarian was 26.9%; in the assay on OVCAR-3 ovarian it was 21.1%; with HS 578T breast, 10.3%; in the assay on NCI/ADR-RES ovarian, 42.9%; with BT-549 breast, 59%; in the assay on MDA-MB-435 melanoma it was -61.6% (active). The growth was 48.1% in the assay on SW-620 colon; 17.2% in the assay on MCF7 breast; 59% with HCT-116 colon; 51.3% in the assay on HCC-2998 colon; 51.6% in the assay with KM12 colon.

With `CCN(c1cc(-c2ccc(CN3CCC(/C=C/S(=O)(=O)c4ccccc4)CC3)cc2)cc(C(=O)NCc2c(C)cc(C)[nH]c2=O)c1C)C1CCOCC1`, the growth is 17.9% with SR leukemia; 19.2% in the assay on RPMI-8226 leukemia; 75% in the assay on OVCAR-8 ovarian; 90.3% with OVCAR-5 ovarian; 73% in the assay with OVCAR-4 ovarian; 86.2% with SK-OV-3 ovarian. Besides, the growth is 53.7% in the assay with IGROV1 ovarian; 77.3% in the assay with OVCAR-3 ovarian; 62.2% in the assay on HS 578T breast; 71.6% in the assay with T-47D breast; 51.3% in the assay on BT-549 breast; 76.8% with MDA-MB-435 melanoma. In addition, the growth in the assay with SW-620 colon was 94%; in the assay with MCF7 breast, 44.3%; in the assay with HCT-116 colon, 56.9%; with HCC-2998 colon, 101%; in the assay with KM12 colon, 76.1%.

In the case of `COc1ccc2c(c1)CC[C@@H]1[C@@H]2CC[C@]2(C)C3C(=CCC4C(=O)N(c5ccccc5)C(=O)C43)C[C@@H]12` (some centres undefined), the growth with SR leukemia is 99.1%; in the assay on RPMI-8226 leukemia it was 61.2%; in the assay with OVCAR-8 ovarian, 86.2%; with OVCAR-5 ovarian, 75.7%; in the assay with OVCAR-4 ovarian it was 78.8%; in the assay with SK-OV-3 ovarian, 103%. Further, the growth in the assay on IGROV1 ovarian was 113%; with OVCAR-3 ovarian, 87.3%; with HS 578T breast, 97.6%; in the assay on NCI/ADR-RES ovarian it was 85.8%; in the assay with BT-549 breast it was 110%; in the assay with MDA-MB-435 melanoma it was 86.4%. Moreover, the growth in the assay with SW-620 colon was 90.6%; in the assay on MCF7 breast, 111%; with HCT-116 colon, 66.9%; in the assay with HCC-2998 colon it was 93.6%; with KM12 colon it was 93.6%.

Turning to `CCCCn1c(C(=O)c2c[nH]c3ccccc23)n[nH]c1=S`, the growth was 91.7% with SR leukemia; 78.7% with RPMI-8226 leukemia; 93.1% in the assay with OVCAR-8 ovarian; 133% in the assay with OVCAR-5 ovarian; 92.4% with OVCAR-4 ovarian; 88.4% in the assay with SK-OV-3 ovarian. Besides, the growth in the assay with IGROV1 ovarian was 87.7%; in the assay with OVCAR-3 ovarian, 106%; with HS 578T breast it was 91%; in the assay on T-47D breast, 77.5%; in the assay with BT-549 breast, 114%; with MDA-MB-435 melanoma it was 98.7%. The growth with SW-620 colon was 101%; with MCF7 breast, 73.2%; in the assay on HCT-116 colon, 92.4%; with HCC-2998 colon it was 101%; with KM12 colon, 92.2%.

Turning to `CCOC(=O)C(=Cc1ccc(C#N)cc1)C(=O)OCC`, the growth is 0.158% (active) in the assay on SR leukemia; -1.68% (active) in the assay with RPMI-8226 leukemia; 34.5% with OVCAR-8 ovarian; 30.8% in the assay on OVCAR-5 ovarian; 53.9% in the assay with OVCAR-4 ovarian; 84.9% in the assay with SK-OV-3 ovarian. Besides, the growth was 32.7% with IGROV1 ovarian; 17% in the assay with OVCAR-3 ovarian; 78.5% with HS 578T breast; 20.3% in the assay on NCI/ADR-RES ovarian; 47.3% in the assay with BT-549 breast; 8.84% (active) in the assay on MDA-MB-435 melanoma. Moreover, the growth in the assay on SW-620 colon is 0.79% (active); in the assay on MCF7 breast, 12.3%; with HCT-116 colon, -13.1% (active); in the assay on HCC-2998 colon, 78.7%; in the assay on KM12 colon, 29.8%.

For the compound `COc1ccc(/C=N/NC(=O)CN2CCN(c3cc4c(cc3F)c(=O)c(C(=O)O)cn4C3CC3)CC2)cc1O`, the growth was 80.2% in the assay with SR leukemia; 92.3% with RPMI-8226 leukemia; 95.1% in the assay with OVCAR-8 ovarian; 108% in the assay on OVCAR-5 ovarian; 108% with OVCAR-4 ovarian; 108% with SK-OV-3 ovarian. For the same compound, the growth in the assay on IGROV1 ovarian is 95.5%; in the assay on OVCAR-3 ovarian, 103%; in the assay with HS 578T breast it was 96.8%; in the assay with T-47D breast, 96.6%; with BT-549 breast, 107%; in the assay on MDA-MB-435 melanoma it was 107%. Besides, the growth in the assay with SW-620 colon was 102%; in the assay on MCF7 breast, 92.6%; in the assay on HCT-116 colon, 93.4%; in the assay with HCC-2998 colon, 99.2%; in the assay with KM12 colon it was 102%.

As to `COC1/C=C/OC2(C)Oc3c(C)c(O)c4c(O)c(c(C=NOC(c5ccccc5)c5ccccc5)c(O)c4c3C2=O)NC(=O)/C(C)=C/C=C/C(C)C(O)C(C)C(O)C(C)C(OC(C)=O)C1C` (centres undefined), the growth with SR leukemia was -5.09% (active); in the assay with RPMI-8226 leukemia it was 3.28% (active); with OVCAR-8 ovarian, 24.8%; in the assay with OVCAR-5 ovarian it was 38.1%; with OVCAR-4 ovarian, 15.2%; in the assay with SK-OV-3 ovarian, -34% (active). Also, the growth was 29.8% in the assay with IGROV1 ovarian; 11.9% in the assay with OVCAR-3 ovarian; -5.16% (active) in the assay on HS 578T breast; -82.7% (active) in the assay with T-47D breast; 32.7% in the assay on BT-549 breast; 11.5% with MDA-MB-435 melanoma. The growth with SW-620 colon was 18.3%; in the assay with MCF7 breast it was 10.9%; with HCT-116 colon, 10.9%; in the assay on HCC-2998 colon, -38.8% (active); in the assay with KM12 colon, 5.8% (active).
